# Assay: compound binding in COS7 lysate, probe aLAP1, primary screen, cell lysate, small-molecule microarray (AID 1124);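 also: lysate comes from COS7 cells expressing LAP1 and is applied at 0.3 µg/mL; score merges spot fluorescence near 667 nm with signal-to-noise over triplicate slides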
# Conditions: probe aLAP1, fluorescence, higher = more signal
row,SMILES,composite z-score
1,[N-]=[N+]=Nc1ccccc1C[C@@]1(C(=O)N2CCOCC2)N=C(c2ccc(OCCCO)cc2)O[C@@H]1c1ccccc1,-0.235
2,[N-]=[N+]=Nc1ccccc1C[C@]1(C(=O)O)COC(c2ccc(OCCCO)cc2)=N1,-0.165
3,COCCOC(=O)N1C(=O)[C@@]2(c3cc(C#CC4=CCCCC4)ccc31)[C@H](c1ccccc1OCCO)N1[C@H](c3ccccc3)[C@H](c3ccccc3)OC(=O)[C@H]1[C@@H]2C(=O)N1CCN(c2ncccn2)CC1,0.297
4,O=C1O[C@@H](c2ccccc2)[C@@H](c2ccccc2)N2[C@@H](c3ccc(OCCO)cc3)[C@]3(C(=O)Nc4ccc(C#CC5=CCCCC5)cc43)[C@@H](C(=O)NC[C@H](O)c3ccccc3)[C@H]12,0.109
5,[N-]=[N+]=Nc1ccccc1C[C@]1(C(=O)NCCN2CCOCC2)COC(c2ccc(OCCCO)cc2)=N1,1.26
6,O=C1OCCC=C[C@H]2OC34C=CCN(Cn5nnc6ccccc65)C(=O)[C@H]3N(CCCO)C(=O)[C@@H]4C12 (stereo not given in full),1.45
7,CC(C)[Si](C#C[Si](C(C)C)(C(C)C)C(C)C)(O[C@H](c1ccccc1)c1cn(Cc2ccccc2)nn1)C(C)C,-0.0307
8,CC(C)N1C(=O)C[C@@](C(=O)O)(c2ccc([N+](=O)[O-])cc2)[C@H]1c1ccc(CO)cc1,0.0273
9,C=CCC(OC(C)=O)[C@@H]1[C@@H](N(Cc2ccc(-c3ccccc3)cc2)C(=O)c2ccc(-c3ccccc3)cc2)c2cc(OCCCO)ccc2N1C(=O)c1ccc2ccccc2c1 (stereo not given in full),-0.129
10,COc1ccc([Si](C)(C)[C@@H]2[C@@H](CCO)O[C@]3(C(=O)N(Cc4ccccc4)c4ccc(N5CCOC5=O)cc43)[C@H]2C)cc1,0.294
